Data published in the antibiotic and cytotoxicity screens of Wong et al. (2023).
Hit rate of the full screen: of about 39,000 compounds, about 3,300 (8.5%) were called active. What follows is part of a selection rich in actives, with near analogues and random picks from the rest.

What follows are molecules tested on HepG2 (assay: cytotoxicity call (relative viability < 0.9)). Details: 10 µM.

Row | Structure (SMILES) | cytotoxicity call
1 | CC(/C=C/C(=O)NO)=C\c1ccccc1OCc1cn(-c2ccc(C[C@H]3C(=O)O[C@@H](Cc4ccccc4)[C@H]4[C@@H]5C=CCCC=C5CN43)cc2)nn1 | inactive
2 | C[C@H](CO)N1C[C@H](C)[C@@H](CN(C)Cc2ccc(Oc3ccccc3)cc2)Oc2ccc(NC(=O)CCC(F)(F)F)cc2CC1=O | active
3 | CN(C)C(=O)COC[C@]12COC[C@H]1CN(S(C)(=O)=O)C2 | inactive
4 | C[C@H]1CN([C@@H](C)CO)C(=O)CCCn2nncc2CO[C@H]1CN(C)C(=O)Nc1ccccc1C(F)(F)F | active
5 | C[C@H]1CN([C@@H](C)CO)C(=O)c2cc(NC(=O)Cn3cnnn3)ccc2O[C@H]1CN(C)S(=O)(=O)c1cccs1 | inactive
6 | C[C@H]1CN([C@@H](C)CO)C(=O)c2cccc(NC(=O)Nc3ccc(C(F)(F)F)cc3)c2O[C@H]1CN(C)CC1CCCCC1 | active
7 | C[C@@H]1CCCCO[C@@H](CN(C)Cc2ccc(Cl)c(Cl)c2)[C@H](C)CN([C@@H](C)CO)C(=O)c2cc(NC(=O)Nc3ccccc3)ccc2O1 | inactive
8 | C[C@@H]1CN([C@@H](C)CO)C(=O)c2cccc(NC(=O)c3ccc(-c4nccs4)cc3)c2O[C@H]1CN(C)C(=O)Nc1ccc2c(c1)OCO2 | inactive
9 | OCc1cccnc1 | inactive
10 | O=C(NCCCO)C(=O)NC[C@H]1COc2ccccc2O1 | inactive
11 | C[C@@H]1CCCCO[C@@H](CN(C)C(=O)NC2CCCCC2)[C@@H](C)CN([C@@H](C)CO)C(=O)c2cc(NC(=O)Nc3ccc(F)cc3)ccc2O1 | inactive
12 | Cc1ccc(S(=O)(=O)Nc2ccc3c(c2)C(=O)N([C@@H](C)CO)C[C@@H](C)[C@@H](CN(C)CC2CCCCC2)OCCCC[C@H](C)O3)cc1 | inactive
13 | Cc1ccc(S[C@]2(C(=O)NCc3ccccc3)CC(=O)N(Cc3ccccc3C(F)(F)F)[C@@H]2c2ccc(CO)cc2I)cc1 | inactive
14 | CO[C@@H]1[C@@H](O[C@@H]2O[C@H](C)[C@@H](O[C@H]3C[C@@](C)(O)[C@@H](O)[C@H](C)O3)[C@H](N(C)C)[C@H]2O)[C@@H](CC=O)C[C@@H](C)[C@@H](O[C@H]2CC[C@H](N(C)C)[C@@H](C)O2)/C=C/C=C/CC(C)OC(=O)C[C@H]1OC(C)=O (stereo partly drawn) | inactive
15 | NC(C(=O)O)C(O)c1ccc(O)c(O)c1 (stereo not drawn) | active
16 | Cc1noc(C)c1NC(=O)Nc1ccc2c(c1)CC(=O)N([C@@H](C)CO)C[C@H](C)[C@H](CN(C)Cc1ccc(C(F)(F)F)cc1)O2 | inactive
17 | C[C@@H]1CN([C@H](C)CO)C(=O)c2cccc(NC(=O)Nc3ccc4c(c3)OCO4)c2O[C@@H]1CN(C)Cc1ccc(-c2ccccc2)cc1 | inactive
18 | CCS(=O)(=O)N1C[C@]2(C1)CN([C@H](CO)c1[nH]c3cc(ccc3c12)OC)S(=O)(=O)c1ccc(cc1)C | inactive
19 | Cc1noc(C)c1S(=O)(=O)N(C)C[C@@H]1Oc2ccc(NC(=O)CCCN(C)C)cc2CC(=O)N([C@@H](C)CO)C[C@H]1C | inactive
20 | C=CC(=O)Nc1ccccc1[C@@H](CCc1ccc(OC)c(OC)c1)OC(=O)[C@@H]1CCCCN1C(=O)C(=O)C(C)(C)CC | inactive

Row | Structure (SMILES) | cytotoxicity call
21 | C[C@@H]1CN([C@H](C)CO)C(=O)Cc2cc(NC(=O)C3CCCCC3)ccc2O[C@@H]1CN(C)Cc1ccc(Oc2ccccc2)cc1 | inactive
22 | C[C@@H]1CCCCO[C@@H](CN(C)C(=O)Nc2cccc3ccccc23)[C@H](C)CN([C@H](C)CO)C(=O)c2cc(NS(=O)(=O)c3ccc(Cl)cc3)ccc2O1 | active
23 | C[C@H](CO)N1C[C@H](C)[C@@H](CN(C)C(=O)Nc2cccc3ccccc23)Oc2ccc(NS(=O)(=O)c3ccc(F)cc3)cc2C1=O | inactive
24 | C[C@H]1CN([C@@H](C)CO)C(=O)Cc2cc(NC(=O)Cn3cnnn3)ccc2O[C@H]1CN(C)Cc1ccc(-c2ccccc2)cc1 | inactive
25 | C[C@H]1CN([C@@H](C)CO)C(=O)c2cccc(NC(=O)Nc3ccccc3)c2O[C@H]1CN(C)Cc1ccc(-c2ccccc2)cc1 | inactive
26 | COc1ccc(S(=O)(=O)Nc2ccc3c(c2)CC(=O)N([C@H](C)CO)C[C@@H](C)[C@H](CN(C)C)O3)cc1 | inactive
27 | CO[C@H]1CN(C)C(=O)c2cc(NS(=O)(=O)c3cn(C)cn3)ccc2OC[C@H](C)N(CC2CC2)C[C@H]1C | inactive
28 | CC(C)c1ccc(/C=C/C(=O)O)cc1 | inactive
29 | C[C@@H]1CC[C@@]2(OC1)O[C@H]1C[C@H]3[C@H]4C[C@@H](O)[C@H]5C[C@@H](O[C@@H]6O[C@H](CO)[C@H](O[C@@H]7O[C@H](CO)[C@@H](O)[C@H](O[C@@H]8OC[C@@H](O)[C@H](O)[C@H]8O)[C@H]7O[C@@H]7O[C@H](CO)[C@@H](O)[C@H](O)[C@H]7O)[C@H](O)[C@H]6O)[C@H](O)C[C@]5(C)[C@@H]4CC[C@]3(C)[C@H]1[C@@H]2C | active
30 | C=CCOC(=O)[C@@H]1[C@H]2C(=O)O[C@H](c3ccccc3)[C@H](c3ccccc3)N2[C@H](c2ccc(OCCOC(=O)[C@H]3C[C@H]4C(=O)N[C@@H](CCCCNC(C)=O)C(=O)N4[C@H]3c3cccc(OCCO)c3)cc2)[C@@]12C(=O)Nc1ccc(I)cc12 | inactive
31 | C[C@@H]1CCCCO[C@@H](CN(C)C(=O)Nc2ccc(F)cc2)[C@@H](C)CN([C@@H](C)CO)C(=O)c2cc(NC(=O)Nc3ccccc3)ccc2O1 | inactive
32 | COc1ccc(NC(=O)Nc2ccc3c(c2)C(=O)N([C@H](C)CO)C[C@H](C)[C@H](CN(C)S(=O)(=O)c2ccc(C)cc2)OCCCC[C@H](C)O3)cc1 | inactive
33 | C[C@H](CO)N1C[C@H](C)[C@@H](CN(C)Cc2ccc(Cl)c(Cl)c2)Oc2ccc(NS(=O)(=O)c3ccccc3)cc2C1=O | inactive
34 | C[C@@H]1CN([C@@H](C)CO)C(=O)c2cccc(NC(=O)c3cnccn3)c2O[C@H]1CN(C)Cc1ccc(C(=O)O)cc1 | inactive
35 | C[C@@H]1CN([C@H](C)CO)C(=O)c2cc(NS(=O)(=O)c3ccc(F)cc3)ccc2O[C@@H](C)CCCCO[C@@H]1CN(C)Cc1ccc2c(c1)OCO2 | inactive
36 | C[C@@H]1CCCCO[C@@H](CN(C)Cc2ccncc2)[C@@H](C)CN([C@@H](C)CO)C(=O)c2cc(NC(=O)Nc3ccc(C(F)(F)F)cc3)ccc2O1 | inactive
37 | C[C@@H]1CN([C@@H](C)CO)C(=O)Cc2cc(NS(=O)(=O)c3cccs3)ccc2O[C@H]1CN(C)S(=O)(=O)c1ccc(F)cc1 | inactive
38 | C=CCC[C@H](Cc1ccc(F)cc1)C(=O)OC[C@@H](Cc1c[nH]c2ccccc12)NC(=O)[C@H](CC=C)CC(=O)N[C@@H](CO)Cc1ccccc1 | active
39 | C[C@H](CO)N1C[C@H](C)[C@H](CN(C)S(C)(=O)=O)Oc2cc(C#Cc3ccc(F)cc3)ccc2S1(=O)=O | active
40 | C[C@@H]1CN([C@H](C)CO)C(=O)c2cc(NC(=O)CCCCCC(=O)Nc3ccccc3N)ccc2O[C@@H]1CN(C)S(C)(=O)=O | inactive

Row | Structure (SMILES) | cytotoxicity call
41 | C[C@@H]1CCCCO[C@H](CN(C)C(=O)Nc2ccc3c(c2)OCO3)[C@H](C)CN([C@@H](C)CO)C(=O)c2cc(NS(=O)(=O)c3cccs3)ccc2O1 | inactive
42 | COc1ccc(NC(=O)Nc2ccc3c(c2)C(=O)N([C@@H](C)CO)C[C@@H](C)[C@@H](CN(C)S(=O)(=O)c2ccc(C)cc2)OCCCC[C@H](C)O3)cc1 | inactive
43 | C[C@@H]1CCCCO[C@H](CN(C)S(=O)(=O)c2cn(C)cn2)[C@@H](C)CN([C@@H](C)CO)C(=O)c2cc(NS(=O)(=O)c3cn(C)cn3)ccc2O1 | inactive
44 | CC(C)(Sc1cc(C(C)(C)C)c(O)c(C(C)(C)C)c1)Sc1cc(C(C)(C)C)c(O)c(C(C)(C)C)c1 | inactive
45 | C[C@@H]1CN([C@H](C)CO)C(=O)Cc2cc(NC(=O)Nc3ccc(C(F)(F)F)cc3)ccc2O[C@H]1CN(C)S(=O)(=O)c1ccc(Cl)cc1 | inactive
46 | C[C@H]1CN([C@@H](C)CO)C(=O)c2cc(NC(=O)CCCCCC(=O)Nc3ccccc3N)ccc2O[C@@H]1CN(C)CC1CCCCC1 | inactive
47 | Cc1ccc(S(=O)(=O)N(C)C[C@@H]2OCCCC[C@H](C)Oc3ccc(NC(=O)Nc4ccc(F)cc4)cc3C(=O)N([C@H](C)CO)C[C@@H]2C)cc1 | inactive
48 | CC[N+](C)(CC)Cc1ccccc1 | inactive
49 | Cc1noc(C)c1NC(=O)Nc1ccc2c(c1)C(=O)N([C@@H](C)CO)C[C@@H](C)[C@@H](CN(C)C(=O)Nc1cccc3ccccc13)O2 | inactive
50 | COc1ccc(NC(=O)Nc2ccc3c(c2)C(=O)N([C@H](C)CO)C[C@H](C)[C@@H](CN(C)Cc2ccc(C(F)(F)F)cc2)OCCCC[C@H](C)O3)cc1 | inactive
51 | COCCCN1C(=O)[C@@]2(Cc3ccccc31)c1ccccc1C(=O)N(C1CCCCC1)[C@H]2c1ccc(CO)cc1 | inactive
52 | C[C@H]1CN([C@@H](C)CO)C(=O)c2cccc(NC(=O)CCCCCC(=O)Nc3ccccc3N)c2O[C@H]1CN(C)C(=O)Nc1ccccc1 | inactive
53 | C#CC1(OC(C)=O)CCC2C3CCC4=CC(OC(C)=O)CCC4C3CCC21C (stereo not drawn) | active
54 | O=C(C[C@H]1CC[C@@H]2[C@H](COC[C@@H](O)CN2S(=O)(=O)c2ccccc2)O1)N[C@@H]1CCN(Cc2ccccc2)C1 | inactive
55 | C[C@@H]1CCCCO[C@H](CN(C)S(=O)(=O)c2ccc(Cl)cc2)[C@@H](C)CN([C@H](C)CO)C(=O)c2cc(NC(=O)Nc3ccc(F)cc3)ccc2O1 | inactive
56 | C[C@@H]1CN([C@@H](C)CO)C(=O)c2cccc(NC(=O)Nc3ccc(C(F)(F)F)cc3)c2O[C@H]1CN(C)C(=O)Nc1cccc2ccccc12 | active
57 | O=C(O)c1ccc(-c2ccccc2)cc1 | inactive
58 | C[C@@H]1CN([C@H](C)CO)C(=O)c2cccc(NC(=O)NC3CCCCC3)c2O[C@@H]1CN(C)Cc1ccc(C(F)(F)F)cc1 | active
